According to PubChem BioAssay AID1159580 (chemical genetic matrix, 2015):
In all, about 5,500 compounds went through this assay and about 2,000 (36%) were called active. Inconclusive results (about 18%) are left out. No stated cut-off is given here; in the data, active means normalized growth mostly below about 0.91 (no sharp cut-off); inconclusive means no clear call, values can overlap the other calls; inactive means mostly above about 0.92. The list shows a part of the results.

Assay: chemical genetic growth profiling, strain panel (AID 1159580);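 further: tested at 20 µM; growth read once vehicle control cultures reached saturation at 30 °C; 1 = growth at the plate median or of vehicle wells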
Conditions: S. cerevisiae deletion strains, growth OD
[1] = locus YMR307W, strain GAS1, stronger effect = lower value
[2] = locus YPL055C, strain LGE1, stronger effect = lower value
[3] = locus YHR030C, strain SLT2, stronger effect = lower value

Measured: normalized growth

O=C1NCN(c2ccccc2)C12CCN(CC1COc3ccccc3O1)CC2 (stereo unspecified)
inactive: locus YAL040C, strain CLN3, stronger effect = lower value 1 | locus YCL061C, strain MRC1 (second series), stronger effect = lower value 1.01 | locus YDR363W, strain ESC2, stronger effect = lower value 0.998 | locus YER002W, strain NOP16, stronger effect = lower value 1.02 | locus YGR229C, strain SMI1, stronger effect = lower value 0.999 | [1] 0.999 | locus YNL128W, strain TEP1, stronger effect = lower value 1.04 | locus YNL175C, strain NOP13, stronger effect = lower value 1.02 | locus YNL197C, strain WHI3, stronger effect = lower value 1.02 | locus YNL224C, strain SQS1, stronger effect = lower value 1 | locus YOR083W, strain WHI5 (second series), stronger effect = lower value 1.04 | [2] 1.01

N#CCOc1ccc(Cl)cc1Cl
inactive: locus YAL013W, strain DEP1, stronger effect = lower value 0.99 | locus YBR229C, strain ROT2, stronger effect = lower value 0.97 | locus YDL101C, strain DUN1, stronger effect = lower value 0.976 | locus YDR150W, strain NUM1, stronger effect = lower value 0.95 | locus YEL061C, strain CIN8, stronger effect = lower value 0.99 | locus YGR078C, strain PAC10, stronger effect = lower value 0.965 | [3] 0.95 | locus YHR087W, strain rtc3, stronger effect = lower value 0.977 | locus YJR043C, strain POL32, stronger effect = lower value 0.975 | locus YJR075W, strain HOC1, stronger effect = lower value 0.915 | locus YLR039C, strain RIC1, stronger effect = lower value 1.07 | locus YLR058C, strain SHM2 (second series), stronger effect = lower value 0.954 | locus YLR085C, strain ARP6, stronger effect = lower value 1 | locus YLR262C, strain YPT6, stronger effect = lower value 1.01 | locus YML094W, strain GIM5, stronger effect = lower value 0.983 | locus YMR219W, strain ESC1, stronger effect = lower value 0.955 | locus YMR263W, strain SAP30, stronger effect = lower value 0.987 | [1] 1.06 | locus YNL153C, strain GIM3, stronger effect = lower value 0.997 | locus YNL298W, strain CLA4 (second series), stronger effect = lower value 1.02 | locus YNL322C, strain KRE1, stronger effect = lower value 0.96 | locus YNR030W, strain Alg12, stronger effect = lower value 0.997 | locus YOL006C, strain TOP1, stronger effect = lower value 1.06 | [2] 1.12 | locus YPL241C, strain CIN2, stronger effect = lower value 0.985 | locus YPR135W, strain CTF4, stronger effect = lower value 0.968

Oc1cc(Cl)ccc1Oc1ccc(Cl)cc1Cl
active: locus YAL021C, strain ccr4, stronger effect = lower value 0.0638 | locus YAL026C, strain drs2, stronger effect = lower value 0.0609 | locus YAL030W, strain snc1, stronger effect = lower value 0.0536 | locus YBL061C, strain skt5, stronger effect = lower value 0.0556 | locus YBR009C, strain hhf1, stronger effect = lower value 0.061 | locus YBR023C, strain chs3, stronger effect = lower value 0.0591 | locus YBR171W, strain sec66, stronger effect = lower value 0.0725 | locus YBR231C, strain swc5, stronger effect = lower value 0.0579 | locus YBR279W, strain paf1, stronger effect = lower value 0.0562 | locus YCL011C, strain gbp2, stronger effect = lower value 0.0544 | locus YCL016C, strain dcc1, stronger effect = lower value 0.0625 | locus YCL069W, strain vba3, stronger effect = lower value 0.0589 | locus YCR088W, strain abp1, stronger effect = lower value 0.0589 | locus YDL005C, strain med2, stronger effect = lower value 0.0705 | locus YDL040C, strain nat1, stronger effect = lower value 0.0546 | locus YDR001C, strain nth1, stronger effect = lower value 0.0558 | locus YDR069C, strain doa4, stronger effect = lower value 0.0627 | locus YDR137W, strain rgp1, stronger effect = lower value 0.0997 | locus YDR159W, strain sac3, stronger effect = lower value 0.0882 | locus YDR195W, strain ref2 0.117 | locus YDR297W, strain sur2, stronger effect = lower value 0.0544 | locus YDR334W, strain swr1, stronger effect = lower value 0.0588 | locus YDR335W, strain msn5, stronger effect = lower value 0.0583 | locus YDR392W, strain spt3, stronger effect = lower value 0.0729 | locus YEL003W, strain gim4, stronger effect = lower value 0.0524 | locus YEL037C, strain rad23, stronger effect = lower value 0.0551 | locus YEL061C, strain CIN8 (second series), stronger effect = lower value 0.0576 | locus YER015W, strain faa2, stronger effect = lower value 0.0585 | locus YER016W, strain bim1, stronger effect = lower value 0.0591 | locus YER111C, strain swi4, stronger effect = lower value 0.0671 | locus YER155C, strain BEM2 (second series), stronger effect = lower value 0.0885 | locus YFR010W, strain ubp6, stronger effect = lower value 0.0707 | locus YGL167C, strain pmr1, stronger effect = lower value 0.0693 | locus YGL173C, strain kem1, stronger effect = lower value 0.0649 | locus YGL227W, strain vid30, stronger effect = lower value 0.0625 | locus YGL240W, strain doc1, stronger effect = lower value 0.0739 | locus YGL253W, strain hxk2, stronger effect = lower value 0.054 | locus YHR013C, strain ard1, stronger effect = lower value 0.104 | locus YHR027C, strain rpn1, stronger effect = lower value 0.059 | [3] 0.104 | locus YHR079C, strain IRE1, stronger effect = lower value 0.121 | locus YHR142W, strain chs7, stronger effect = lower value 0.0756 | locus YJL092W, strain hpr5, stronger effect = lower value 0.0585 | locus YJL095W, strain BCK1 (second series), stronger effect = lower value 0.0552 | locus YJL095W, strain BCK1, stronger effect = lower value 0.127 | locus YJL115W, strain asf1, stronger effect = lower value 0.0692 | locus YJL129C, strain trk1, stronger effect = lower value 0.084 | locus YJL154C, strain vps35, stronger effect = lower value 0.0565 | locus YJL164C, strain tpk1, stronger effect = lower value 0.0601 | locus YJL166W, strain qcr8, stronger effect = lower value 0.0623 | locus YJR066W, strain TOR1, stronger effect = lower value -0.00201 | locus YKL160W, strain elf1, stronger effect = lower value 0.0596 | locus YKR026C, strain gcn3, stronger effect = lower value 0.0592 | locus YKR091W, strain srl3, stronger effect = lower value 0.0544 | locus YLL001W, strain dnm1, stronger effect = lower value 0.0612 | locus YLL026W, stronger effect = lower value 0.0561 | locus YLL041C, strain sdh2, stronger effect = lower value 0.0533 | locus YLR027C, strain aat2, stronger effect = lower value 0.0538 | locus YLR113W, strain HOG1, stronger effect = lower value 0.158 | locus YLR221C, strain rsa3, stronger effect = lower value 0.0589 | locus YLR258W, strain gsy2, stronger effect = lower value 0.0574 | locus YLR262C, strain YPT6 (second series), stronger effect = lower value 0.0751 | locus YLR320W, strain mms22, stronger effect = lower value 0.0752 | locus YLR342W, strain FKS1, stronger effect = lower value 0.0642 | locus YLR357W, strain rsc2, stronger effect = lower value 0.118 | locus YLR370C, strain arc18, stronger effect = lower value 0.0628 | locus YLR384C, strain iki3, stronger effect = lower value 0.057 | locus YML120C, strain ndi1, stronger effect = lower value 0.0562 | locus YMR058W, strain fet3, stronger effect = lower value 0.0596 | locus YMR125W, strain sto1, stronger effect = lower value 0.0732 | locus YMR129W, stronger effect = lower value 0.0549 | locus YMR205C, strain PFK2, stronger effect = lower value 0.0834 | locus YMR231W, strain pep5, stronger effect = lower value 0.0636 | locus YNL071W, strain lat1, stronger effect = lower value 0.0584 | locus YNL183C, strain NPR1, stronger effect = lower value 0.00315 | locus YNL209W, strain ssb2, stronger effect = lower value 0.0563 | locus YNL248C, strain rpa49, stronger effect = lower value 0.0865 | locus YNL322C, strain KRE1 (second series), stronger effect = lower value 0.0621 | locus YNR049C, strain mso1, stronger effect = lower value 0.0553 | locus YOR001W, strain rrp6, stronger effect = lower value 0.0701 | locus YOR070C, strain gyp1, stronger effect = lower value 0.0564 | locus YOR080W, strain dia2, stronger effect = lower value 0.0614 | locus YOR083W, strain WHI5, stronger effect = lower value 0.0594 | locus YOR106W, strain vam3, stronger effect = lower value 0.066 | locus YOR231W, strain MKK1, stronger effect = lower value 0.109 | locus YOR265W, strain rbl2, stronger effect = lower value 0.0537 | locus YOR270C, strain vph1, stronger effect = lower value 0.0953 | locus YOR290C, strain snf2, stronger effect = lower value 0.0603 | locus YPL051W, strain arl3, stronger effect = lower value 0.0598 | locus YPL078C, strain atp4, stronger effect = lower value 0.0627 | locus YPL106C, strain sse1, stronger effect = lower value 0.103 | locus YPL240C, strain hsp82, stronger effect = lower value 0.0561 | locus YPL256C, strain CLN2, stronger effect = lower value 0.121
